EP2 antag: human EP2 receptor antagonists, primary screen, TR-FRET cAMP, C6 glioma cells | Prostaglandin E2 receptor EP2 subtype (Homo sapiens), P43116 | C6 glioma cells expressing human EP2; cells stimulated with saturating PGE2 | inhibition, % at 25 µM | 260,000 compounds, 0.52% hits | AID 1422, 2008;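 active = percent inhibition above 40 after rounding to a whole number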;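 note: rat C6 glioma host cells with rolipram phosphodiesterase inhibitor present; the protocol text gives 20 µM as final concentration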
EP2 mod: EP2 receptor modulators, cAMP readout, primary screen, cell-based, HTRF cAMP, PGE2 stimulation; Prostaglandin E2 receptor EP2 subtype (Homo sapiens), P43116; EP2-expressing cells, cAMP HTRF FRET, PGE2 co-stimulation; induction, % at 25 µM; 260,000 compounds, 0.83% hits; AID 940, 2007;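 active = compounds whose cAMP rise, as percent of the full-agonist control response, exceeds 60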;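 note: rat C6 glioma line stably carrying human EP2 under a CMV promoter; the protocol text gives 20 µM as final concentration; 100% = response of wells given 1 µM PGE2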
Arbovirus inh: antivirals against arbovirus infection, primary screen, cell-based, full library, 10K replicate subset | arbovirus infection cell-based antiviral screen | inhibition, % at 10 µM | 200,000 compounds, 0.37% hits | AID 1251, 2008; in the data active = inhibition above about 30%
p97 ATPase inh: inhibitors of human p97 ATPase, primary screen, biochemical | recombinant p97 ATPase, Kinase-Glo ATP luminescence, 3 h | Transitional endoplasmic reticulum ATPase (Homo sapiens), P55072 | AID 1481, 2009 | 220,000 compounds, 0.42% hits | inhibition, % at 8 µM; in the data active = inhibition above about 15%;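 note: 0% = DMSO vehicle and 100% = wells lacking enzyme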
Hck-Nef inh: inhibitors of Nef-activated human Hck kinase, primary screen, biochemical, Z-Lyte FRET, 384-well, Hck-YEEI; inhibition, % at 20 µM; 220,000 compounds, 0.68% hits; Recombinant Hck-YEEI plus Nef, Z-Lyte FRET kinase assay; Tyrosine-protein kinase HCK (Homo sapiens), P08631;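 active = Hck-Nef kinase inhibition above about 50%, limit read from the data; inactive = inhibition below that limit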;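 note: 0% = DMSO with Hck plus Nef and 100% = Hck alone without Nef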
Target sequence (P08631 whole entry, looked up): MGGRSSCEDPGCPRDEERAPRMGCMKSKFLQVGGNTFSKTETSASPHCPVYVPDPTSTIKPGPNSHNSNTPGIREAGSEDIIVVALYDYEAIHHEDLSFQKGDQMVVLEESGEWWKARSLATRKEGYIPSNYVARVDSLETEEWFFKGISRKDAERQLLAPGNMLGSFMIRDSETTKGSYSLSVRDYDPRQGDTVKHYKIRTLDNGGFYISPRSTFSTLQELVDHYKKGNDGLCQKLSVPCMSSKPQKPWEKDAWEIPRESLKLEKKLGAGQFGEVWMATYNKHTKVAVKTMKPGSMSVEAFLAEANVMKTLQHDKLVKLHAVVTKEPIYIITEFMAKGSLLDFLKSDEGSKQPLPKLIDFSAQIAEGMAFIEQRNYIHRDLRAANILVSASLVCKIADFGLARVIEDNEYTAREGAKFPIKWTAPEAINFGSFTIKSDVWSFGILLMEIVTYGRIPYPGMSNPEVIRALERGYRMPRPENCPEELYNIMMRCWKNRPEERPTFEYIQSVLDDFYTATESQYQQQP
Hck Nef conf: retest of Hck:Nef kinase inhibitor hits, confirmation, biochemical, Z-Lyte FRET, 384-well, p-Tyr peptide counterscreen | shares compounds with Hck-Nef inh | Recombinant Hck-YEEI:Nef, Z-Lyte FRET kinase assay | calls only at 10 µM | 1,300 compounds, 28% hits | AID 463188, 2010;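 active = average inhibition of at least 50%, with Z-scores no higher than 3 in both the phospho-tyrosine peptide and fluorescence counterscreens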
Numbers without * were called inactive; i = inactive; . = not tested or not shown; + = active, no number; ! = a repeat was not active. An excerpt weighted towards active compounds, which were near 2.4% of everything screened.

SMILES | EP2 antag | EP2 mod | Arbovirus inh | p97 ATPase inh | Hck-Nef inh | Hck Nef conf
O=c1c2c(-c3ccc(Cl)cc3)csc2ncn1/N=C/c1cccc([N+](=O)[O-])c1O | 3 | -17 | -8 | 3 | 89* | +
Cc1cc(C)c2[nH]c(=O)c(CN(CCCN(C)C)C(=S)NC3CCCCC3)cc2c1 | 6 | -85 | . | . | . | .
O=C(Nc1nnc(SCc2c(Cl)cccc2Cl)s1)c1ccc2ncsc2c1 | 8 | 7 | -13 | 4 | 110* | +
C=COCCNC(=O)Cn1ncc2c3oc(C)cc3n(C(C)C)c2c1=O | . | 1 | . | . | . | .
Nc1nc2c(s1)CCc1c-2cnn1-c1ccccc1 | 40* | -23 | -11 | 16* | -2 | .
CS(=O)(=O)N(CC(=O)NCc1ccc2c(c1)OCO2)c1ccccc1F | 7 | 25 | . | . | . | .
COc1cc(C(=O)Nc2sc(C)c(C)c2C(=O)O)cc(OC)c1OC | 12 | 1 | 44* | -1 | 19 | .
CC(C)C(=O)Nc1ccccc1N1CCN(C(=O)C(C)C)CC1 | 9 | -7 | . | . | . | .
CSc1sc(-c2ccnc(SCCS(C)(=O)=O)n2)c(-c2ccccc2)c1C#N | 20 | 11 | . | 10 | 72* | i
C/C(=N\NC(=O)c1ccc(N/N=C(\C)c2ccncc2)cc1)c1ccncc1 | 7 | -19 | -15 | 8 | -6 | .
CCOC(=O)c1cc2c(=O)n3cccc(C)c3nc2n(CC2CCCO2)c1=NC(C)=O (stereo unspecified) | 14 | . | . | -2 | 74* | i
C=CCn1c(COc2cccc(C)c2C)n[nH]c1=S | 5 | 34 | . | . | . | .
COc1ccc(C2=NN(C(=O)c3ccco3)C(c3cc4ccccc4nc3Cl)C2)cc1 (stereo unspecified) | 1 | -3 | . | 1 | 51* | i
COc1ccc(-c2cc(C)nc3c(-c4ccccc4)cnn23)cc1 | 6 | 17 | 4 | 1 | -12 | .
COc1ccc(CN(C(=O)c2ccco2)c2ccc(Br)cc2)cc1OC | 3 | 17 | 11 | -3 | 0 | .
O=C(CSc1nnnn1C1CCCCC1)Nc1nc2ccccc2s1 | 10 | -81 | . | . | . | .
Cc1cc2c(cc(C(=O)OC(C)C(=O)NCc3ccc4c(c3)OCO4)n2C)s1 (stereo unspecified) | 8 | -7 | . | . | . | .
S=c1[nH]nc(-c2n[nH]c3c2CCC3)n1/N=C/C=C/c1ccco1 | 4 | -12 | . | 7 | 75* | i
O=C(O)c1ccc(N/N=C/c2ccc(-c3cccc(Cl)c3)o2)cc1 | 14 | 2 | . | 8 | 53* | i
Cc1ccc2occ(C3N[C@H](C(=O)O)CS3)c(=O)c2c1 (stereo partly specified) | 16 | 4 | -13 | 5 | 73* | i
COc1c(O)c(O)c2oc(-c3ccccc3)cc(=O)c2c1OC | 10 | -25 | 0 | 3 | 66* | +
O=[N+]([O-])c1cccc(/C=N/n2cnnc2)c1O | 4 | 3 | 5 | 5 | 1 | .
Cc1cccc(-n2c(C)cc(/C=C3\C(=N)N4N=C(CC(C)C)SC4=NC3=O)c2C)c1 | 6 | -39 | 12 | 9 | 5 | .
O=C(Nc1ccc(N2CCCC2)cc1)C(c1ccccc1)c1ccccc1 | 13 | 23 | 5 | 12 | 59* | i
Nc1nc(/C=C/c2ccc(F)cc2)nc(-c2ccccc2O)n1 | 9 | -26 | 3 | 3 | 2 | .
SMILES | EP2 antag | EP2 mod | Arbovirus inh | p97 ATPase inh | Hck-Nef inh | Hck Nef conf
CC1=C(C#N)c2nc(N)c(C#N)c(C)c2/C1=C\c1ccc(C)cc1 | 40*! | -111 | -10 | 4 | 0 | .
COCc1[nH][nH]c(=O)c1C=Nc1ccc(C(F)(F)F)cc1 | 0 | 8 | 3 | 4 | 1 | .
COc1ccc(N=C2NC(=O)/C(=C\c3ccco3)S2)cc1 | 7 | -15 | -1 | 1 | 61* | i
CCOC(=O)Cc1csc(NC(=O)COc2ccc(C)c(C)c2)n1 | 6 | -13 | 12 | 1 | 53* | i
CC1Cc2ccccc2N1S(=O)(=O)c1cccc(C(=O)N2CC(=O)Nc3ccccc32)c1 (stereo unspecified) | 3 | -10 | . | -2 | 3 | .
CNc1ccc(Br)cc(C(=O)/C=C/c2ccc3c(c2)OCO3)c1=O | 0 | -16 | 5 | 15* | 3 | .
COc1cc2[nH]c(=S)n(Cc3cccs3)c(=O)c2cc1OC | 7 | -41 | -14 | 4 | 59* | i
Nc1cc2ccncc2c2ccccc12 | 14 | -27 | . | 5 | 52* | i
Cc1ccc2occ(C3NC(C(=O)O)CS3)c(=O)c2c1 (stereo unspecified) | 4 | 10 | -6 | 6 | 83* | +
Cc1nnc(NC(=O)C2COc3ccccc3O2)s1 (stereo unspecified) | 4 | 3 | 1 | 7 | 1 | .
COc1ccc2[nH]c(=O)c(CN(Cc3ccccc3)C(c3nnnn3C3CCCC3)C(C)C)cc2c1 (stereo unspecified) | 7 | 39 | . | . | . | .
NS(=O)(=O)c1ccc(N/N=C/c2ccc(O)cc2O)c([N+](=O)[O-])c1 | 4 | -21 | . | 4 | 93* | +
CCOCCCNC(=O)c1cc2c(=O)n3ccccc3nc2n(Cc2cccnc2)c1=N | 7 | 1 | . | . | . | .
CSc1nsc(/C=C/Nc2ccc(F)cc2F)c1C#N | 7 | -24 | 8 | 5 | 51* | i
CCOc1ccc(/C=C2\SC(=S)N(NS(=O)(=O)c3ccc(C)cc3)C2=O)cc1OC | 15 | -42 | . | -8 | 51* | +
O=C(C1CC1)N1CCC[C@H]1Cn1nc(-c2ccc(F)cc2)ccc1=O | . | -34 | . | . | . | .
COC(=O)c1c(-c2ccccc2Cl)noc1/C=C/N(C)C | 12 | -13 | 1 | 3 | 59* | +
COCCn1c(SCC(=O)Nc2ccc(N(C)C)cc2)nnc1-c1ccco1 | 23 | -11 | . | . | . | .
CCOC(=O)c1ccc(NC(=O)COC(=O)c2cccnc2)cc1 | 7 | -53 | . | . | . | .
COc1ccc(N2CCN(C(=O)CSc3nnc4c5c(C)c(C)sc5ncn34)CC2)cc1 | 8 | -44 | . | . | . | .
COc1cc(/C=C2\SC(c3ccccc3)=NC2=O)cc(Cl)c1O | 10 | -48 | -1 | 5 | 50* | +
COc1cc(-c2cc(=O)c3c(O)c(OC)c(OC)c(O)c3o2)ccc1O | 10 | -25 | -2 | 2 | 67* | +
COc1ccc2cc(C(=O)N3CCC(c4ccncc4)CC3)[nH]c2c1 | 6 | -97 | . | . | . | .
